Measurements reported in PubChem BioAssay (EPA / NIEHS).
“And” between values parts separate entries of the source, which are not always exact repeats. Equal values may be shown once. Inconclusive results are not listed. The source made the active and inactive calls. How the source made its calls, unless noted: active means hit-call score of the fitted dose curve at least 0.9, where 1 is the maximum; inactive means score below 0.9.

Key:
[1] = biological target: Glucocorticoid receptor (Homo sapiens) (UniProt P04150); experiment: ATG_GR_TRANS: Attagene TRANS-FACTORIAL HepG2 Assay for human Glucocorticoid Receptor (GR) (AID 2282978; active means hit-call score of the fitted dose curve at least 0.9, where 1 is the maximum;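 further: activators score as hits since higher reporter transcript over DMSO is fitted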); details: HepG2 Attagene TRANS GR reporter, mRNA transcription
Method in brief: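 After 24 h incubation with test chemical, transfected HepG2 cells were lysed for RNA; reporter cDNA was amplified, FAM-labelled, HpaI-digested and sized on a capillary analyser. Signal gain relative to DMSO was scored.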

[2] = biological target: Bile acid receptor (Homo sapiens) (UniProt Q96RI1); experiment: ATG_FXR_TRANS: Attagene TRANS-FACTORIAL HepG2 Assay for Farnesoid X Receptor (FXR) (AID 2282979; active means hit-call score of the fitted dose curve at least 0.9, where 1 is the maximum;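 further: hits raise reporter mRNA above DMSO so AC50 marks FXR activation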); details: HepG2 Attagene TRANS FXR-GAL4 reporter transcription
Method in brief: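 After 24 h chemical treatment of transfected HepG2 cells, GAL4-UAS reporter transcripts driven by an exogenous FXR-GAL4 fusion were measured by RT-PCR and capillary electrophoresis. Increases over DMSO were fitted.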

[3] = biological target: Oxysterols receptor LXR-beta (Homo sapiens) (UniProt P55055); experiment: ATG_LXRb_TRANS: Attagene TRANS-FACTORIAL HepG2 Assay for human Liver X Receptor beta (LXRb) (AID 2282981; active means hit-call score of the fitted dose curve at least 0.9, where 1 is the maximum); details: HepG2 Attagene TRANS GAL4-LXRb reporter, mRNA
Method in brief: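 Transient transfection HepG2 (multiplexed RTUs, GAL4-UAS); NR-Gal4 chimera; 24 h exposure; RNA → RT-PCR → 6-FAM primer extension → HpaI → CE; increase vs DMSO.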

[4] = biological target: Hepatocyte nuclear factor 4-alpha (Homo sapiens) (UniProt P41235); experiment: ATG_HNF4a_TRANS: Attagene TRANS-FACTORIAL HepG2 Assay for human Hepatocyte Nuclear Factor 4 alpha (HNF4a) (AID 2282982; active means hit-call score of the fitted dose curve at least 0.9, where 1 is the maximum); details: HepG2 HNF4a transactivation reporter, mRNA readout
Method in brief: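 Readout is fluorescent reporter-transcript fragments resolved by capillary electrophoresis after RT-PCR from HepG2 cells dosed for 24 h. Cells carried transfected GAL4-UAS reporter constructs measuring exogenous NR-GAL4 chimera activity; DMSO served as baseline.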

[5] = biological target: Nuclear receptor subfamily 4 group A member 2 (Homo sapiens) (UniProt P43354); experiment: ATG_NURR1_TRANS: Attagene TRANS-FACTORIAL HepG2 Assay for human Nuclear Receptor Related Protein 1 (NURR1) (AID 2282985; active means hit-call score of the fitted dose curve at least 0.9, where 1 is the maximum); details: HepG2 Attagene TRANS reporter, mRNA readout
Method in brief: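 Transient transfection of HepG2, human liver cells, with multiple GAL4-UAS reporter transcription units. Cells dosed 24 h, RNA isolated, reverse-transcribed, PCR-amplified, FAM-labelled, HpaI-digested, sized by capillary electrophoresis. DMSO served as negative control.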

[6] = biological target: Nuclear respiratory factor 1 (Homo sapiens) (UniProt Q16656); experiment: ATG_NRF1_CIS: Attagene CIS-FACTORIAL HepG2 Assay for human Nuclear Respiratory Factor 1 (NRF1) Orphan Gene (AID 2282987); details: HepG2 NRF1 cis-element reporter, Attagene multiplex; actives raise or lower the signal
Method in brief: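 Measured: fluorescent reporter-specific RT-PCR products from transfected HepG2 cells, separated by capillary electrophoresis. Exposure lasted 24 h. Analysis used bidirectional curve fitting with DMSO as negative control.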

[7] = ATG_NFI_CIS: Attagene CIS-FACTORIAL HepG2 Assay for human Nuclear Factor I (NFI) (AID 2282989); details: HepG2 cis-regulatory reporter, NFI response element transcription; actives raise or lower the signal
Method in brief: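 Reporter transcription driven by endogenous transcription factors in HepG2 cells; 24 h treatment. Quantitation by labelled RT-PCR fragments on capillary electrophoresis, gain- or loss-of-signal relative to DMSO.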

[8] = biological target: Myc proto-oncogene protein (Homo sapiens) (UniProt P01106); experiment: ATG_Myc_CIS: Attagene CIS-FACTORIAL HepG2 Assay for human Myelocytomatosis (Myc) Proto-Oncogene Transcription Factor (AID 2282990); details: HepG2, Attagene cis-reporter transcription factor activity; actives raise or lower the signal
Method in brief: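 After 24 h chemical treatment of HepG2 cells carrying multiplexed cis-regulated reporter constructs, reporter transcripts quantified by RT-PCR and capillary electrophoresis of fluorescent fragments. Gain or loss fitted against DMSO baseline.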

[9] = ATG_NF_kB_CIS: Attagene CIS-FACTORIAL HepG2 Assay for human Nuclear Factor Kappa B (NF-kB) (AID 2282991); details: HepG2 Attagene cis-factorial NF-kB reporter mRNA; actives raise or lower the signal
Method in brief: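 Fluorescence of labelled RT-PCR products separated by capillary electrophoresis gives reporter mRNA levels from transfected HepG2 cells exposed 24 h; values are fitted in both directions relative to DMSO.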

[10] = ATG_NRF2_ARE_CIS: Attagene CIS-FACTORIAL HepG2 Assay for human Nuclear Factor Erythroid 2 Related Factor 2 (NFR2) response to Antioxidant Response Elements (ARE) (AID 2282992); details: HepG2 Attagene ARE/NRF2 reporter, transcription factor activity; actives raise or lower the signal
Method in brief: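 HepG2 cells transiently transfected with multiplexed cis-element reporter constructs, 24 h after chemical dosing; reporter mRNA quantified by RT-PCR, fluorescent primer extension, HpaI digestion and capillary electrophoresis. Bidirectional fit relative to DMSO.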

[11] = ATG_Oct_MLP_CIS: Attagene CIS-FACTORIAL HepG2 Assay for human Octamer-Binding Transcription Factor (Oct) (AID 2282993); details: HepG2 Attagene cis-factorial Oct reporter, mRNA; actives raise or lower the signal
Method in brief: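 Transfected HepG2 cells, 24 h treatment. Reporter mRNA quantified by RT-PCR–capillary electrophoresis; bidirectional fitting against DMSO.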

[12] = biological target: Cellular tumor antigen p53 (Homo sapiens) (UniProt P04637); experiment: ATG_p53_CIS: Attagene CIS-FACTORIAL HepG2 Assay for human p53 Transcription Factor (AID 2282994); details: HepG2 p53 cis-element reporter, Attagene mRNA; actives raise or lower the signal
Method in brief: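 HepG2 cells transiently transfected with cis-regulated multiple reporter transcription units, dosed 24 h. Reporter mRNA measured by RT-PCR, 6-FAM primer extension, HpaI digestion and capillary electrophoresis; bidirectional fit relative to DMSO.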

[13] = biological target: Oxysterols receptor LXR-alpha (Homo sapiens) (UniProt Q13133); experiment: ATG_LXRa_TRANS: Attagene TRANS-FACTORIAL HepG2 Assay for human Liver X Receptor alpha (LXRa) (AID 2282980; active means hit-call score of the fitted dose curve at least 0.9, where 1 is the maximum); details: HepG2 Attagene TRANS reporter, LXRa transactivation
Method in brief: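 In this multiplexed TRANS system, compounds act on HepG2 cells carrying GAL4-UAS reporter units and a receptor-GAL4 fusion for 24 h. Induced reporter RNA is amplified, fluorescently labelled and sized by capillary electrophoresis, with DMSO as baseline.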

[14] = ATG_M_06_TRANS: Attagene TRANS-FACTORIAL HepG2 Assay for M06 Transcription Factor (Internal Marker) (AID 2282983; active means hit-call score of the fitted dose curve at least 0.9, where 1 is the maximum); details: HepG2 Attagene TRANS M06 internal marker reporter
Method in brief: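 Internal-marker background readout from a multiplexed TRANS reporter system in HepG2; 24 h dosing; mRNA induction quantified by RT-PCR plus capillary electrophoresis fluorescence; DMSO as negative control and baseline.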

[15] = ATG_M_32_TRANS: Attagene TRANS-FACTORIAL HepG2 Assay for M32 Transcription Factor (Internal Marker) (AID 2282984; active means hit-call score of the fitted dose curve at least 0.9, where 1 is the maximum;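 further: transcript level of a background control reporter unit measured by RT-PCR and capillary electrophoresis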); details: HepG2 Attagene TRANS M32 internal marker reporter
Method in brief: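 Measures reporter mRNA induction in human HepG2 liver cells after 24 h chemical treatment. Transcripts from transiently transfected GAL4-UAS reporter units are amplified, fluorescently labelled and sized by capillary electrophoresis; gain of signal relative to DMSO.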

[16] = biological target: Transcriptional activator Myb (Homo sapiens) (UniProt P10242); experiment: ATG_Myb_CIS: Attagene CIS-FACTORIAL HepG2 Assay for human Myeloblastosis (Myb) Proto-Oncogene Transcription Factor (AID 2282986); details: HepG2 Attagene CIS-FACTORIAL Myb reporter transcription; actives raise or lower the signal
Method in brief: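 After 24 h of compound dosing, total RNA from transfected HepG2 cells is reverse-transcribed and the reporter sequences amplified, labeled and separated by capillary electrophoresis. Values come from bidirectional fitting against DMSO.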

[17] = BSK_3C_TissueFactor: BioMAP Diversity Plus: 3C Assay for Tissue Factor Biomarker Activity (AID 2282997); details: BioMAP 3C HUVEC, tissue factor biomarker readout; actives raise or lower the signal
Method in brief: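 Endothelial monolayers (human umbilical vein, primary) are dosed, incubated 24 h, and assayed for Tissue Factor by ELISA; DMSO serves as negative control for bidirectional fitting.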

[18] = BSK_3C_uPAR: BioMAP Diversity Plus: 3C Assay for Urokinase-type plasminogen activator receptor (uPAR) Biomarker Activity (AID 2282998); details: BioMAP 3C HUVEC, uPAR biomarker ELISA; actives raise or lower the signal
Method in brief: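 Readout: ELISA for surface uPAR. System: human umbilical vein endothelial primary cells, 24 h after chemical exposure. Analysis: bidirectional fit, DMSO baseline.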

[19] = BSK_3C_VCAM1: BioMAP Diversity Plus: 3C Assay for Vascular cell adhesion molecule 1 (VCAM1) Biomarker Activity (AID 2282999); details: BioMAP 3C HUVEC, VCAM1 ELISA, cytokine-stimulated; actives raise or lower the signal
Method in brief: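 Endothelial cells from human umbilical vein are treated with test chemical. At 24 h, VCAM-1 is measured by ELISA, and responses in either direction are fitted relative to DMSO.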

Measured: AC50

Chain of Myc proto-oncogene protein (Homo sapiens) (P01106 whole entry, looked up, the tested form may be a part): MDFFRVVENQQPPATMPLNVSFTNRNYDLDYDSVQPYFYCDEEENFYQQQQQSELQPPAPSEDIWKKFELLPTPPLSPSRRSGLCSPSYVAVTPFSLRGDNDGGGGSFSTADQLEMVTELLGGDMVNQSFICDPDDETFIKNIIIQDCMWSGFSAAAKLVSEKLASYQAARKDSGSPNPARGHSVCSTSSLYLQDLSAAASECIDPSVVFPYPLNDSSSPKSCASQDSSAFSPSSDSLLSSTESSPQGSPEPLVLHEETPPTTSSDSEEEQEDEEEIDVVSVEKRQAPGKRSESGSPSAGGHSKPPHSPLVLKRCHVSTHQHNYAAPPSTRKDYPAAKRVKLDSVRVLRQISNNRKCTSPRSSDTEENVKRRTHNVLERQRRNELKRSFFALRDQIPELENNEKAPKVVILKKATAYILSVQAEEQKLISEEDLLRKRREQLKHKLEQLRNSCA
Chain of Transcriptional activator Myb (Homo sapiens) (P10242 whole entry, looked up): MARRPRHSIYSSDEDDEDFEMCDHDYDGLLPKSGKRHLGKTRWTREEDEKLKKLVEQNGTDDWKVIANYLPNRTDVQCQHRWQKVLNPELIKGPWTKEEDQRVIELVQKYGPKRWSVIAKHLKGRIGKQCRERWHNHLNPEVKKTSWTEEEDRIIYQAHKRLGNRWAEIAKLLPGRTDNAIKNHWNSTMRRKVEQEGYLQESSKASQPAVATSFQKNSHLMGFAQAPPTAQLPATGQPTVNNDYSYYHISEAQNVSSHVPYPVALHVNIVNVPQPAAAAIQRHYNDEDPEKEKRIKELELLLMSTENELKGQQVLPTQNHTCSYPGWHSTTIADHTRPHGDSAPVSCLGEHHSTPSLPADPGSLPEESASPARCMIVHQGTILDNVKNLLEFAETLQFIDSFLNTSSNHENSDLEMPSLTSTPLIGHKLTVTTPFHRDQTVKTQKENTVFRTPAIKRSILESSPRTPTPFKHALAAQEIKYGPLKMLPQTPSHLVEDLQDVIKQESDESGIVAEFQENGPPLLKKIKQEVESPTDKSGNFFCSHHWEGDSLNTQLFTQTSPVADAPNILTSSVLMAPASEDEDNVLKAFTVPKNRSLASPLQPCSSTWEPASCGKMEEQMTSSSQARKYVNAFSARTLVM
Chain of Oxysterols receptor LXR-alpha (Homo sapiens) (Q13133 whole entry, looked up, the tested form may be a part): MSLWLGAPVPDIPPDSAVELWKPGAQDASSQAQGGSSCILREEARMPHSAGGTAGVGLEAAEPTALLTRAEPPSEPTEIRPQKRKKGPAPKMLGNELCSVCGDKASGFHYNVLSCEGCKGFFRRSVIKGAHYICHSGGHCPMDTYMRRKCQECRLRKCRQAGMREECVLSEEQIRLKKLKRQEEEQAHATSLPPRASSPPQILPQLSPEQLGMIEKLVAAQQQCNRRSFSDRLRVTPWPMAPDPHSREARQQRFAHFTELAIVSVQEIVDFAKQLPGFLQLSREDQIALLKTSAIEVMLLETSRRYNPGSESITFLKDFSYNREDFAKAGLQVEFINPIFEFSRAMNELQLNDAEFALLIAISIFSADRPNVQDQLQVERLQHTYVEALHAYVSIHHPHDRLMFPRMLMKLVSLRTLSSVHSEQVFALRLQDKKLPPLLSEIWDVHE
Chain of Hepatocyte nuclear factor 4-alpha (Homo sapiens) (P41235 whole entry, looked up, the tested form may be a part): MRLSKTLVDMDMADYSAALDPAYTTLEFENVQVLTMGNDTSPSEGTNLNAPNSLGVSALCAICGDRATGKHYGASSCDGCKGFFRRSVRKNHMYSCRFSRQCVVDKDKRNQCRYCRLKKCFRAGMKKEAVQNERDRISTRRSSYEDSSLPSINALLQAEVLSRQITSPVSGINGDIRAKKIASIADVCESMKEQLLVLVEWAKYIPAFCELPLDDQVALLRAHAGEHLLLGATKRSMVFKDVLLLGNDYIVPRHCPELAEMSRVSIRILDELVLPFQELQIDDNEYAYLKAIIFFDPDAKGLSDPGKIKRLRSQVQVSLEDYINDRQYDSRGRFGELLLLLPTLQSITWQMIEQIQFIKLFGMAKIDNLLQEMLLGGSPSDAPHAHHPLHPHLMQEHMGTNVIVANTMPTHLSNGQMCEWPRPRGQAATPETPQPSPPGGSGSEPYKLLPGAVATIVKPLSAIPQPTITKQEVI
Chain of Nuclear respiratory factor 1 (Homo sapiens) (Q16656 whole entry, looked up): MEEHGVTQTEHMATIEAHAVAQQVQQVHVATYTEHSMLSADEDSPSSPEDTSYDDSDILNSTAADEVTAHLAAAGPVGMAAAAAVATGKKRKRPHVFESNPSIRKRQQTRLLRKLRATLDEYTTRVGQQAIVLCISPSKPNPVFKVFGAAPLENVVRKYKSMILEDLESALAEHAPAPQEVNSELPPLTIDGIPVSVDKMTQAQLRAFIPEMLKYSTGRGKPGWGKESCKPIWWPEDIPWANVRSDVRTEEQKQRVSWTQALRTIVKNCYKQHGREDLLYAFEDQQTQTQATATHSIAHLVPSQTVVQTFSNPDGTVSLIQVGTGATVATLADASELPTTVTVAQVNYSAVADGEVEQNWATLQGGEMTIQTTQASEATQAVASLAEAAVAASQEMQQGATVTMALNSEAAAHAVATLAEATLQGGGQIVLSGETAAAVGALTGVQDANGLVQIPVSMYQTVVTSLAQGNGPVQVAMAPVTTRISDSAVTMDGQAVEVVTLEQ
Chain of Cellular tumor antigen p53 (Homo sapiens) (P04637 whole entry, looked up): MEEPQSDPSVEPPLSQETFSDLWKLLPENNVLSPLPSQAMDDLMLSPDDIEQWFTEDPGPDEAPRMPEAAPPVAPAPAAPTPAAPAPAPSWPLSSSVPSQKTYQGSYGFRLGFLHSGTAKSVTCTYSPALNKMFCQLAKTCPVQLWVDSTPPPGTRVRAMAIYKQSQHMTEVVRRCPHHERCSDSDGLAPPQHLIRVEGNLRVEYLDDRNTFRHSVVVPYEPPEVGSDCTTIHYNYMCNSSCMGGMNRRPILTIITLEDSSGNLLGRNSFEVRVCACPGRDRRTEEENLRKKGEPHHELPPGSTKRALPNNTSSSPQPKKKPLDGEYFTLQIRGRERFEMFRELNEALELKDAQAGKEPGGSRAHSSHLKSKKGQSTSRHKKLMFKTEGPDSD
Chain of Oxysterols receptor LXR-beta (Homo sapiens) (P55055 whole entry, looked up, the tested form may be a part): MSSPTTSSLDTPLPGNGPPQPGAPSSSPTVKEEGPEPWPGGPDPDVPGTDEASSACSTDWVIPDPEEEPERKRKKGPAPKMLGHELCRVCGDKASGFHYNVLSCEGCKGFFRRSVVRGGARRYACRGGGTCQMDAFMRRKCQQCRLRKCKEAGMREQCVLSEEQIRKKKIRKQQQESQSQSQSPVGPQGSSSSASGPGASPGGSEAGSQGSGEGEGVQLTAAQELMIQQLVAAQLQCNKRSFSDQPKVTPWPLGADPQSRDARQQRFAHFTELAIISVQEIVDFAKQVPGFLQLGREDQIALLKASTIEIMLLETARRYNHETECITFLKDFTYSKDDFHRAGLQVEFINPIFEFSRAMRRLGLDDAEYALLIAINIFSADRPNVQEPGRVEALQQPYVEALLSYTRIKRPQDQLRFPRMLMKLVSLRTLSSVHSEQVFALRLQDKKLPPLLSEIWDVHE
Chain of Nuclear receptor subfamily 4 group A member 2 (Homo sapiens) (P43354 whole entry, looked up, the tested form may be a part): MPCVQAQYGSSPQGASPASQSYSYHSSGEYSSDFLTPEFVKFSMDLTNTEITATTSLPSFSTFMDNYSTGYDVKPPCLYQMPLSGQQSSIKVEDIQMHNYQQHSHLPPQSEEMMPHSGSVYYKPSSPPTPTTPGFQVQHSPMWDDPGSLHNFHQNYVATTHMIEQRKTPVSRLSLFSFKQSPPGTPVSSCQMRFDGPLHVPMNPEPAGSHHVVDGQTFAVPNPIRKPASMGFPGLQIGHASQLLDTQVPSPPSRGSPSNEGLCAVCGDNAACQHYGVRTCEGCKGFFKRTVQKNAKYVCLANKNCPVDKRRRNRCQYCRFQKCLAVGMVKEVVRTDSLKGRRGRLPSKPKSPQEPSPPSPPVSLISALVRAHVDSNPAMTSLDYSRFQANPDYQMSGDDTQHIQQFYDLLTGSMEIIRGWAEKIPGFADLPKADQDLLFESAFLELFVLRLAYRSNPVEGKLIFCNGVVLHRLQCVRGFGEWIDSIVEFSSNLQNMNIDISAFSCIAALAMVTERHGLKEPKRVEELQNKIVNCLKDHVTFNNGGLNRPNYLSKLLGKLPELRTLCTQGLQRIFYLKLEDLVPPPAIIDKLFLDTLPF
Chain of Glucocorticoid receptor (Homo sapiens) (P04150 whole entry, looked up): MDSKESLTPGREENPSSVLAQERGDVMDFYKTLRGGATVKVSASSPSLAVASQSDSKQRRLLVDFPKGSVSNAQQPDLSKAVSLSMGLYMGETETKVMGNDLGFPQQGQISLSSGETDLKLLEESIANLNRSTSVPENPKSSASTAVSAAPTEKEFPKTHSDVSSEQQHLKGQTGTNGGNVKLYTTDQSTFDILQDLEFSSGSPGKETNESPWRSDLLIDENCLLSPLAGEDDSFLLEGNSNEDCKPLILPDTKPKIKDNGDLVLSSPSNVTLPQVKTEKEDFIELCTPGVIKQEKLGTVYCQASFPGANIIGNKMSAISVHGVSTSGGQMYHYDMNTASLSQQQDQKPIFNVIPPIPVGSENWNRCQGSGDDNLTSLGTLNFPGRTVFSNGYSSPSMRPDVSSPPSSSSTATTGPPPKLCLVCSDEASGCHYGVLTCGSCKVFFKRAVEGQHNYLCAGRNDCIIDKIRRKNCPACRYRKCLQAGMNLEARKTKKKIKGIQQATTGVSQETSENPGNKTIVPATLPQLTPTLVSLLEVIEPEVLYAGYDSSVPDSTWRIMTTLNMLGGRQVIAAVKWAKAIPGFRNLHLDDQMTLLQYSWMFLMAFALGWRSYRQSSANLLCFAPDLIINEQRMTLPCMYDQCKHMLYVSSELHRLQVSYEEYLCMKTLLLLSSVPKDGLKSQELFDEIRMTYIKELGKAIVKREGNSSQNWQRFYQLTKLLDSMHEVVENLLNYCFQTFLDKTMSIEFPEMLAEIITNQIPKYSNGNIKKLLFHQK

CN1CCN(C)CC1
inactive: [1] | [2] | [3] | [4] | [5] | [6] | [7] | [8] | [9] | [10] | [11] | [12]

C=C1C[C@H]2[C@@H]3C=C(C)C4=CC(=O)CC[C@]4(C)[C@H]3CC[C@]2(C)[C@@]1(OC(C)=O)C(C)=O
active: [1] 0.0106 µM | [13] 16.6 µM | [6] 88.1 µM | [7] 106 µM | [9] 63 µM | [10] 42.1 µM
inactive: [3] | [14] | [15] | [5] | [16] | [8] | [11] | [12]

Oc1ccc(-c2ccccc2)c(Cl)c1
inactive: [1] | [13] | [3] | [15] | [16] | [6] | [8] | [9] | [12]
active: [7] 33.4 µM | [10] 22.7 µM | [11] 52.3 µM

C=CCOC(=O)c1ccc(C(=O)OCC=C)c(C(=O)OCC=C)c1
active: [10] 36.1 µM
inactive: [1] | [13] | [14] | [16] | [6] | [7] | [8] | [9] | [11]

Oc1ccccc1Cc1ccccc1O
active: [10] 40.7 µM | [11] 134 µM | [12] 100 µM
inactive: [1] | [13] | [14] | [15] | [16] | [6] | [7] | [8] | [9] | [17] | [18] | [19]

c1ccc(Nc2cccc3ccccc23)cc1
active: [16] 33.4 µM | [6] 52.1 µM | [7] 50.1 µM | [8] 46.7 µM | [10] 33.4 µM | [11] 53.3 µM | [12] 57.1 µM | [17] 36.1 µM and 34.1 µM | [18] 27.6 µM and 24.7 µM | [19] 36.8 µM and 36.9 µM
inactive: [1] | [3] | [14] | [15] | [5] | [9]

Cc1cc(=O)[nH]c(=O)[nH]1
inactive: [1] | [13] | [14] | [16] | [6] | [7] | [8] | [9] | [10] | [11] | [12]

O=C(OCCc1ccccc1)c1ccccc1
inactive: [1] | [13] | [14] | [5] | [16] | [6] | [7] | [8] | [10] | [11] | [12]

CCCCOC(=O)CCC(C)=O
inactive: [1] | [13] | [4] | [15] | [5] | [16] | [6] | [7] | [8] | [9] | [10] | [11]

O=C(O)CCCC(=O)O
inactive: [1] | [3] | [4] | [14] | [15] | [5] | [16] | [6] | [7] | [8] | [10] | [11] | [12]

CCCCOCCOCCOC(C)=O
inactive: [1] | [3] | [15] | [16] | [6] | [7] | [8] | [9] | [10] | [12]
